# Measurements as given in the supplement of paper PMC10681739.
# Assays:
# ETS1 [1] = molecular target: T1, ETS1 (UniProt P14921); assay: ETS1 binding intensity (PBM fluorescence), ETS1 alone (arbitrary fluorescence units); higher = stronger binding; settings: ETS1 concentration 1 nM; RUNX1 concentration 0 nM
# T1 sequence: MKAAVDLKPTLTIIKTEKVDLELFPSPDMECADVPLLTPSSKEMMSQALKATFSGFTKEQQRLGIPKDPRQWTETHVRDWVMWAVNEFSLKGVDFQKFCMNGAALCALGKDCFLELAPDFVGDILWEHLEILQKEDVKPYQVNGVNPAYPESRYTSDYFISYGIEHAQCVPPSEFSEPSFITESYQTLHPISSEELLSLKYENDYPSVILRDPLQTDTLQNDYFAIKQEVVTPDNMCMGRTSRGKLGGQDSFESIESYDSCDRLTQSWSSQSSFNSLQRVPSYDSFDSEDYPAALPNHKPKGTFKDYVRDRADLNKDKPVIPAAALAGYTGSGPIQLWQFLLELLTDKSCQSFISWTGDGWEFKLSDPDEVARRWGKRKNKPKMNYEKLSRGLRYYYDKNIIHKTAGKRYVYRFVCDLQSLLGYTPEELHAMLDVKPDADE
# RUNX1 [2] = molecular target: RUNX1 (UniProt Q01196); assay: RUNX1 binding intensity (PBM fluorescence), RUNX1 alone (arbitrary fluorescence units); higher = stronger binding; settings: RUNX1 concentration 2 nM; ETS1 concentration 0 nM
# Protocol: (§1)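 Cooperative gcPBM on 36-bp genomic probes with neighbouring ETS1 and RUNX1 sites. Recombinant human RUNX1 (2 nM) was incubated alone or with ETS1 (25 nM) and detected with anti-RUNX1 antibody plus Alexa488 secondary. Values are medians over 4 replicate spots; the RUNX1+ETS1 data were normalised to the RUNX1-only data. The probes sit in constant array flanks that are not printed.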
# ETS1 [3] = molecular target: T1, ETS1; assay: ETS1 binding intensity (PBM fluorescence) in presence of RUNX1, normalised to ETS1-only experiment (arbitrary fluorescence units); higher = stronger binding; settings: ETS1 concentration 1 nM; RUNX1 concentration 25 nM
# RUNX1 [4] = molecular target: RUNX1 (UniProt Q01196); assay: RUNX1 binding intensity (PBM fluorescence) in presence of ETS1, normalised to RUNX1-only experiment (arbitrary fluorescence units); higher = stronger binding; settings: RUNX1 concentration 2 nM; ETS1 concentration 25 nM
# Protocol: as §1
# 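For RUNX1 binding intensity (PBM fluorescence) in presence of ETS1, normalised to RUNX1-only experiment in this document: Full-length recombinant human ETS1 or RUNX1 bound to double-stranded 36-bp genomic probes on microarrays, detected by protein-specific primary antibody and Alexa488 secondary, spot fluorescence as median of four replicate spots.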
# 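For RUNX1 binding intensity (PBM fluorescence), RUNX1 alone in this document: Full-length recombinant human RUNX1 bound to double-stranded 36-bp genomic probes on a high-density microarray, scored as Alexa488 fluorescence per spot via anti-RUNX1 antibody, median of four replicate spots.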
# Sequence of RUNX1 (Q01196 whole entry): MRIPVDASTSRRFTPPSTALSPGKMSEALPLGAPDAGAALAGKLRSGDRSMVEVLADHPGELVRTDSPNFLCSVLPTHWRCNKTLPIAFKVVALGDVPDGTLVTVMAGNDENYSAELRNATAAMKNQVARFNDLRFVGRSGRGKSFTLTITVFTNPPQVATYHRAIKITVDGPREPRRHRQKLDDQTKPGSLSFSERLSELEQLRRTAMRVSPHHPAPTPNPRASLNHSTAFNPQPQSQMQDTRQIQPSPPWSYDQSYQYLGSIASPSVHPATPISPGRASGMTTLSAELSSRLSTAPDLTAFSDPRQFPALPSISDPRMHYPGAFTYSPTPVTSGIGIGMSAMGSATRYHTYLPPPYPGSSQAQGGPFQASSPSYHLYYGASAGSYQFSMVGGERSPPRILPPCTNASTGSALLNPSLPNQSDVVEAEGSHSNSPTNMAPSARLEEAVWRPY
Sequence,ETS1 binding intensity (ETS1 [1]),RUNX1 binding intensity (RUNX1 [2]),ETS1 binding intensity (ETS1 [3]),RUNX1 binding intensity (RUNX1 [4])
GCCAGCGGGGCTTCCGGCCCCGCAGGCAGAAGTCGA,1460,646,1290,1260
TTTTATCCTTCCTTTTTTGTTCTTTGTGGTGGAGGT,465,1840,521,2040
CTGCCGCTGCCTTCCGCCCCCACACACGCACACCAC,686,1240,741,1640
GGCCAACGAGAGCGCTTCCGGCCGCAGCCACGGCGG,1950,735,3000,1420
CTCCGGCGGAAGTTGTCTCTTCGCCGCCGCCGCAGC,3590,792,5200,1690
ACTTTCGCGACGCAGGAAGCGCCCACAAAGGGAGGA,2020,802,3000,889
CACCTCCTACTTCCCCCCGCTGATAACCACCAACCC,1700,2990,1790,2830
CGGGGACCACTGTCAGGATGTGGTCACTGGAGTCAC,907,707,8350,1420
CTCCGCCAGCCACCGGAACTGCGGCCCAGCAAAAAG,2590,927,2320,949
AGCCTTAATTACCCGGAAGTGCGGTCCCAGGGACTT,8970,768,12200,1710
GACCTGGGCAGGAAGAGCGGCATGTGGGGCCCCCTG,875,714,795,874
GCTTCTGAGGAAGTGCGTTCTGTGGGTAGGTGGAGT,677,834,1000,918
GGCAGGAAAGAGCTGATGCATTTCAACCGCAGCCTG,520,1110,2430,1040
GAGTTCCGCCTCGCCGTTTGTCCCTTGCGGTACCCG,351,890,620,2030
